Counter-ions that a name gives are not always drawn.
Tests used:
Settings in all cases: 20 µM
[1] = test system: Salmonella enterica typhimurium; assay: growth AUC normalised to DMSO control (fraction of control); higher = less growth inhibition, active = hit call of the paper
Method in brief: (§1)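 Pathogens were passaged twice under anaerobic conditions, then inoculated into pre-reduced mGAM plates at a starting OD578 of 0.01, with compound at 20 μM and 1% DMSO, and sealed with breathable membranes. For Haemophilus parainfluenzae, the medium was supplemented with hemin and NAD. OD578 was read every hour for 24 h in three biological replicates. Growth-curve AUC was calculated by the trapezoidal rule up to the exponential-to-stationary transition and normalised to DMSO controls on the same plate.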

Shigella flexneri = assay: as above
Method in brief: as §1

Vibrio cholerae = assay: as above
Method in brief: as §1

[2] = test system: Yersinia pseudotuberculosis; assay: as above
Method in brief: as §1

P. vulgatus RND KO = assay: growth AUC normalised to DMSO control (median) (fraction of control); higher = less growth inhibition, active = hit call of the paper
Method in brief: (§2)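 Strains were passaged twice overnight without oxygen, then grown in mGAM in 96-well plates with each approved-drug library compound at 20 μM and 1% DMSO, starting at OD578 0.01. OD578 was read hourly for 24 h inside an anaerobic incubator. Curves were truncated at entry into stationary phase, and the trapezoidal-rule area under the curve was normalised to same-plate vehicle wells. The value is the median across three biological replicates.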

P. vulgatus WT = assay: as above
Method in brief: as §2

[3] = test system: S. enterica typhimurium WT; assay: as above
Method in brief: as §2

[4] = test system: S. enterica typhimurium tolC KO; assay: as above
Method in brief: as §2

Measured: growth AUC normalised to DMSO control
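Throughout, for growth AUC normalised to DMSO control (median): active when median AUC fell below 0.1.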

CCOc1ccc(Cc2nccc3cc(OCC)c(OCC)cc23)cc1OCC [Ethaverine hydrochloride]
inactive: [1] 1.01 | Shigella flexneri 1.04 | Vibrio cholerae 1 | [2] 1.01 | P. vulgatus RND KO 1 | P. vulgatus WT 0.998 | [3] 1 | [4] 0.969

Cc1cccc(Nc2ccncc2S(=O)(=O)NC(=O)NC(C)C)c1 [Torsemide]
inactive: [1] 1 | Shigella flexneri 1.04 | Vibrio cholerae 1.01 | [2] 1.01 | P. vulgatus RND KO 1.04 | P. vulgatus WT 1.05 | [3] 1.01 | [4] 1

CC1(C)S[C@@H]2[C@H](NC(=O)[C@H](N)c3ccc(O)cc3)C(=O)N2[C@H]1C(=O)O [Amoxicillin]
active: [1] 0.00744 | Shigella flexneri 0.0257 | Vibrio cholerae 0.68 | [2] 0.0346 | P. vulgatus RND KO 0.0144 | P. vulgatus WT 0.0118 | [3] 0.00737 | [4] 0.00653

N=C(NCCCCCCNC(=N)NC(=N)Nc1ccc(Cl)cc1)NC(=N)Nc1ccc(Cl)cc1 [Chlorhexidine]
active: [1] 0.355 | Shigella flexneri 0.0156 | [2] 0.307 | P. vulgatus RND KO 0.00823 | P. vulgatus WT 0.0134
inactive: Vibrio cholerae 0.954 | [3] 0.942 | [4] 0.816

CCN(CC)CCOC(=O)C(c1ccccc1)c1ccccc1 [Adiphenine hydrochloride]
inactive: [1] 0.974 | Shigella flexneri 0.99 | Vibrio cholerae 1.01 | [2] 1 | P. vulgatus RND KO 1.03 | P. vulgatus WT 1.03 | [3] 0.995 | [4] 1

O=C1CCc2cc(OCCCCc3nnnn3C3CCCCC3)ccc2N1 [Cilostazol]
inactive: [1] 0.985 | Shigella flexneri 0.971 | Vibrio cholerae 0.958 | [2] 0.989 | P. vulgatus RND KO 0.975 | P. vulgatus WT 0.98 | [3] 1 | [4] 0.851

C[C@H](CCC(=O)O)[C@H]1CC[C@H]2[C@@H]3CC[C@@H]4C[C@H](O)CC[C@]4(C)[C@H]3CC[C@]12C [Lithocholic acid]
inactive: [1] 1.01 | Shigella flexneri 1.02 | Vibrio cholerae 1.04 | [2] 1.02 | P. vulgatus RND KO 1.01 | P. vulgatus WT 1.03 | [3] 1 | [4] 0.995

O=C1NCCN1c1ncc([N+](=O)[O-])s1 [Niridazole]
inactive: [2] 0.93
active: [1] 0.0187 | Shigella flexneri 0.204 | Vibrio cholerae 0.036 | P. vulgatus RND KO 0.00953 | P. vulgatus WT 0.00802 | [3] 0.0321 | [4] 0.0104

Nc1nc(O)c2ncn(CCC(CO)CO)c2n1 [Penciclovir]
inactive: [1] 1.01 | Shigella flexneri 1.01 | Vibrio cholerae 1.06 | [2] 1.02 | P. vulgatus RND KO 1.02 | P. vulgatus WT 1.03 | [3] 1 | [4] 0.997

CNS(=O)(=O)Cc1ccc2[nH]cc(CCN(C)C)c2c1 [Sumatriptan succinate]
inactive: [1] 0.996 | Shigella flexneri 0.967 | Vibrio cholerae 0.988 | [2] 1 | P. vulgatus RND KO 1.03 | P. vulgatus WT 1.01 | [3] 1.01 | [4] 1

Nc1nc(=S)c2ncn([C@@H]3O[C@H](CO)[C@@H](O)[C@H]3O)c2[nH]1 [Thioguanosine]
active: [1] 0.828 | Shigella flexneri 0.0952 | [2] 0.826
inactive: Vibrio cholerae 0.957 | P. vulgatus RND KO 1.03 | P. vulgatus WT 1.06 | [3] 0.849 | [4] 0.779

CCc1oc2ccccc2c1C(=O)c1cc(Br)c(O)c(Br)c1 [Benzbromarone]
inactive: [1] 1.01 | Shigella flexneri 0.989 | Vibrio cholerae 0.989 | [2] 0.996 | P. vulgatus RND KO 0.57 | P. vulgatus WT 0.699 | [3] 1 | [4] 0.925

CN1[C@@H]2CC[C@H]1C[C@@H](OC(=O)c1c[nH]c3ccccc13)C2 [Tropisetron hydrochloride]
inactive: [1] 1.01 | Shigella flexneri 0.997 | Vibrio cholerae 1.01 | [2] 1 | P. vulgatus RND KO 1.01 | P. vulgatus WT 1.02 | [3] 1.01 | [4] 1

COc1ccccc1OCC(O)COC(N)=O (configuration not stated) [Methocarbamol]
inactive: [1] 0.986 | Shigella flexneri 0.981 | Vibrio cholerae 0.94 | [2] 0.979 | P. vulgatus RND KO 0.993 | P. vulgatus WT 1.03 | [3] 1 | [4] 1

c1ccc2c(CC3=NCCN3)cccc2c1 [Naphazoline hydrochloride]
inactive: [1] 0.994 | Shigella flexneri 1.01 | Vibrio cholerae 1.01 | [2] 1 | P. vulgatus RND KO 0.958 | P. vulgatus WT 0.943 | [3] 0.992 | [4] 0.999

CC1=C(/C=C/C(C)=C/C=C/C(C)=C\C(=O)O)C(C)(C)CCC1 [Isotretinoin]
inactive: [1] 0.994 | Shigella flexneri 0.992 | Vibrio cholerae 1 | [2] 1 | P. vulgatus RND KO 1.01 | P. vulgatus WT 0.989 | [3] 0.999 | [4] 1

CC(=O)NCCCS(=O)(=O)O [Acamprosate calcium]
inactive: [1] 1 | Shigella flexneri 1.02 | Vibrio cholerae 1 | [2] 0.99 | P. vulgatus RND KO 1.02 | P. vulgatus WT 1.03 | [3] 1 | [4] 0.996

COc1ccc(C(=O)c2ccccc2O)c(O)c1 [Dioxybenzone]
inactive: [1] 0.977 | Shigella flexneri 0.983 | Vibrio cholerae 0.909 | [2] 0.982 | P. vulgatus RND KO 0.981 | P. vulgatus WT 1.01 | [3] 0.993 | [4] 0.951

CCOC(=O)[C@H](CCc1ccccc1)N[C@@H](C)C(=O)N1CCC[C@H]1C(=O)O [Enalapril maleate]
inactive: [1] 1 | Shigella flexneri 1.04 | Vibrio cholerae 1.03 | [2] 1.02 | P. vulgatus RND KO 1 | P. vulgatus WT 1.02 | [3] 1.01 | [4] 0.997

O=C(c1ccccc1)c1ccc2n1CCC2C(=O)O (configuration not stated) [Ketorolac tromethamine]
inactive: [1] 0.986 | Shigella flexneri 0.972 | Vibrio cholerae 0.97 | [2] 0.983 | P. vulgatus RND KO 0.997 | P. vulgatus WT 1.01 | [3] 1.01 | [4] 1

CNC(C)CCC=C(C)C (configuration not stated) [Isometheptene mucate]
inactive: [1] 0.988 | Shigella flexneri 0.995 | Vibrio cholerae 1.01 | [2] 1 | P. vulgatus RND KO 1.01 | P. vulgatus WT 1.02 | [3] 1.01 | [4] 1

COc1cc(Cc2cnc(N)nc2N)cc(OC)c1OC [Trimethoprim]
inactive: P. vulgatus RND KO 0.45 | P. vulgatus WT 0.259 | [3] 0.147 | [4] 0.132
active: [1] 0.197 | Shigella flexneri 0.0632 | Vibrio cholerae 0.0115 | [2] 0.157

CCN(CC)CCOc1ccc(C(=C(Cl)c2ccccc2)c2ccccc2)cc1 [(Z,E) Clomiphene citrate]
inactive: [1] 1.02 | Shigella flexneri 1.02 | Vibrio cholerae 1.01 | [2] 1.02 | P. vulgatus RND KO 0.902 | P. vulgatus WT 0.964 | [3] 1.01 | [4] 0.983

Cn1c(=O)c2c(ncn2CC(=O)O)n(C)c1=O [Acefylline]
inactive: [1] 0.979 | Shigella flexneri 0.987 | Vibrio cholerae 0.98 | [2] 0.987 | P. vulgatus RND KO 0.987 | P. vulgatus WT 0.996 | [3] 0.996 | [4] 1.01

CCCCC1(COC(=O)CCC(=O)O)C(=O)N(c2ccccc2)N(c2ccccc2)C1=O [Suxibuzone]
inactive: [1] 1 | Shigella flexneri 1 | Vibrio cholerae 0.993 | [2] 1.01 | P. vulgatus RND KO 1.02 | P. vulgatus WT 1.03 | [3] 1.01 | [4] 0.985

CC(CN(C)C)C(C)(O)Cc1ccc(Cl)cc1 (configuration not stated) [Clobutinol hydrochloride]
inactive: [1] 0.999 | Shigella flexneri 0.98 | Vibrio cholerae 0.987 | [2] 0.993 | P. vulgatus RND KO 0.999 | P. vulgatus WT 1.03 | [3] 1.01 | [4] 0.994

CCN(CCCCOC(=O)c1ccc(OC)c(OC)c1)C(C)Cc1ccc(OC)cc1 (configuration not stated) [Mebeverine hydrochloride]
inactive: [1] 1.01 | Shigella flexneri 1.03 | Vibrio cholerae 1.02 | [2] 1.01 | P. vulgatus RND KO 1.01 | P. vulgatus WT 1.01 | [3] 1 | [4] 0.934

CNNCc1ccc(C(=O)NC(C)C)cc1 [Procarbazine hydrochloride]
inactive: [1] 1 | Shigella flexneri 1.02 | Vibrio cholerae 1 | [2] 0.992 | P. vulgatus RND KO 1.06 | P. vulgatus WT 1.05 | [3] 1.01 | [4] 1

CC[C@H]1OC(=O)[C@H](C)[C@@H](O[C@H]2C[C@@](C)(OC)[C@@H](O)[C@H](C)O2)[C@H](C)[C@@H](O[C@@H]2O[C@H](C)C[C@H](N(C)C)[C@H]2O)[C@](C)(OC)C[C@@H](C)C(=O)[C@H](C)[C@@H](O)[C@]1(C)O [Clarithromycin]
active: [1] 0.688 | Shigella flexneri 0.508 | Vibrio cholerae 0.0231 | [2] 0.799 | P. vulgatus RND KO 0.0127 | P. vulgatus WT 0.0156 | [4] 0.00712
inactive: [3] 0.744

— the supplement of paper PMC12350171
